The record followed here is publication PMC7819943, “Rice protein-binding microarrays: a tool to detect cis-acting elements near promoter regions in rice”.

Over roughly 68,000 sequences, “fluorescence intensity (a.u.)” has its median near 9,100; the highest 2% begin near 16,000. Only a selection was taken, and the highest values are over-represented in it overall.

The target in the assay is OsWRKY34 (Oryza sativa, UniProt Q0JBA9 1-250). Description: protein-binding microarray (RPBM); PBS, 2% BSA, 51.3 ng/ul salmon testes DNA, 50 uM zinc acetate, 200 nM TF, 25 C, 1 h; high values mean tight binding. To be noted: protein: recombinant; tags: N-terminal polyhistidine and DsRed monomer fusion (pET32a); label: CyDye5-dUTP incorporated in the synthesized complementary strand; 3' TTTTT single-stranded linker to array surface; dsDNA, one strand shown. The essentials: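 The binding signal is fluorescence intensity per feature, in arbitrary units, read on an Axon 4000B scanner. Polyhistidine- and DsRed-tagged transcription factors (N-terminal fusions) from E. coli BL21-CodonPlus were purified on Ni–NTA and applied at 200 nM for 1 h at 25 °C to a double-stranded, BSA-blocked custom Agilent array in buffer with 50 µM zinc acetate.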
Sequence of OsWRKY34 (Q0JBA9 entry or part of it): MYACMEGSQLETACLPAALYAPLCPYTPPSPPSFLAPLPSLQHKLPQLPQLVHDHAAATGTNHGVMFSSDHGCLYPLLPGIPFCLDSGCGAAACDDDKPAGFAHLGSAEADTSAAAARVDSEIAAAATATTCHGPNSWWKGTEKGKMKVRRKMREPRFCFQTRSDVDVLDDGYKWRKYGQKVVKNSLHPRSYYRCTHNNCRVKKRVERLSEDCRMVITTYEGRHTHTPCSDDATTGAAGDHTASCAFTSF
In the case of “AGACTTTATTTTTTCCCTGGGCTAAGGACTAGTCCCATATCGGAGTCACCTAGTGCAG”, the binding signal is 8980 fluorescence intensity (a.u.).
“GGGACCCGATTTGGGCGGTATATACCTTACTTCACGTGCACGGAGTCACCTAGTGCAG”: the binding signal is 8920 fluorescence intensity (a.u.).
With “ATCGCTGCTGTCTTCTCAAATTATAATTTACCGTTTTTAACGGAGTCACCTAGTGCAG” the figure was 8090 fluorescence intensity (a.u.); with “GCCTCCATCCACCTCGCCCATCCCTACACTCTACTACTCCCGGAGTCACCTAGTGCAG”, 8670 fluorescence intensity (a.u.); with “CTCCTACTGCCTACCGCCGACGCAGAACTCCGTGGGTTACCGGAGTCACCTAGTGCAG”, 8210 fluorescence intensity (a.u.).
Regarding “GCCTCTCGTGGGCCGTCGCCGCCCACCCGCCCGGACACGTCGGAGTCACCTAGTGCAG”, the binding signal was 8380 fluorescence intensity (a.u.).
With “GGAGTTCGTGGGGACGTTCATCCTCATCTTCTTCGCGACGCGGAGTCACCTAGTGCAG” the figure was 9260 fluorescence intensity (a.u.).
Under “GAGTAGAGGTGGGAGGAAGCGGTGGTGTGGTGGGGTGGGGCGGAGTCACCTAGTGCAG” stands 22100 fluorescence intensity (a.u.); under “GCCGTGGTGGTGTGGGGATCGTGTTGTGGCGGCGGATTGGCGGAGTCACCTAGTGCAG”, 8690 fluorescence intensity (a.u.); under “CGGCGCGCCGTGATTGTGCCTGATTGGGGTGGGGTTGGGGCGGAGTCACCTAGTGCAG”, 25300 fluorescence intensity (a.u.).
With “GTGGGTGGAGGAAGCGGATAGGGAGAGGGGTGTGGGGCGGCGGAGTCACCTAGTGCAG” the figure was 16000 fluorescence intensity (a.u.).
On to “CGGCGGCGGCGGCGGCGGCGGCGGAGGTGGTGTGGGTGGGCGGAGTCACCTAGTGCAG”, for which the binding signal is 8220 fluorescence intensity (a.u.).
Consider “GGGAGGGAGCCAGAGCGGCGGGCGTGGGGTTGGAGGAGGGCGGAGTCACCTAGTGCAG”, for which the binding signal is 9900 fluorescence intensity (a.u.).
Under “GGGCGGGCGGGCTCGAGGTTGTGGTGGGGCGTGTGGCAGGCGGAGTCACCTAGTGCAG” stands 18200 fluorescence intensity (a.u.); under “ACGCGCGGCCTAGTTGTGTGTGGGTGTGTGAGGTGAGGGGCGGAGTCACCTAGTGCAG”, 11000 fluorescence intensity (a.u.); under “ATGAGGGGTCGGGGTTGGGCGGCGTGGGCACGGGCTCGAGCGGAGTCACCTAGTGCAG”, 13000 fluorescence intensity (a.u.).
For “GTCGGCGTCGGCGTCGGCGTCGGCGGGCGGGAGGCGGGAGCGGAGTCACCTAGTGCAG”, the binding signal is 8650 fluorescence intensity (a.u.).
As to “TTGGCTCGAGGCGGGGCTGGTTGGTTGGTTGGTTTGGTGGCGGAGTCACCTAGTGCAG”, the binding signal was 14600 fluorescence intensity (a.u.).
On to “GGTGGCGTGCAGGGTGGAGCGGGAGGGCGGCGGCGGGTGGCGGAGTCACCTAGTGCAG”, for which the binding signal is 17300 fluorescence intensity (a.u.).
Take “CCGAAGATATCAACCAAACAGACCCGAACTTCTTCCCATTCGGAGTCACCTAGTGCAG”: the binding signal was 8360 fluorescence intensity (a.u.).
With “TGTTTTGGACTTTTTGGTCAACGGCCCATCAAAGCAAGCCCGGAGTCACCTAGTGCAG”, the binding signal was 13000 fluorescence intensity (a.u.).
Turning to “GCCAAACGCGCCAGATCCGCGCCTCCTCCACTCACACGCGCGGAGTCACCTAGTGCAG”, the binding signal is 8910 fluorescence intensity (a.u.).
For the sequence “AGCACCACCACCACCCCAGCGCCTCCTACTCCACCGGCTCCGGAGTCACCTAGTGCAG”, the binding signal was 8830 fluorescence intensity (a.u.).
Under “TCCATGCAGTCTTCTTCTTCTGCAGCCTATGCTGTTAGTCCGGAGTCACCTAGTGCAG” stands 11700 fluorescence intensity (a.u.); under “TTTCATTGTTTCCGCAGACACGCTTTTCAAACTACTAAACCGGAGTCACCTAGTGCAG”, 8080 fluorescence intensity (a.u.); under “AATTTATAACCGTGACCTGCTGCCATATGCTAACCGTTTACGGAGTCACCTAGTGCAG”, 8260 fluorescence intensity (a.u.).
Turning to “CTTTGTGCTGGACCGACGACGTCGTTCGCTCTTTTATCCTCGGAGTCACCTAGTGCAG”, the binding signal is 9040 fluorescence intensity (a.u.).
With “TGATCTGATCTGACAATTTGGGCGGGCTGTGTTTTATGAACGGAGTCACCTAGTGCAG” the figure was 12900 fluorescence intensity (a.u.); with “CATATCAGTGGTTAACTGTGCTGTCTCAGTTGATCTCCCGCGGAGTCACCTAGTGCAG”, 8360 fluorescence intensity (a.u.); with “CATGTTAGATGTTTTTTTTCTTGTTACTCTTTTTTATTTTCGGAGTCACCTAGTGCAG”, 13300 fluorescence intensity (a.u.).
With “ACCTCTGTTTTCATGGGCTAGTGGCCCAGTACCTCACTGCCGGAGTCACCTAGTGCAG” the figure was 8930 fluorescence intensity (a.u.); with “GCATGGAGGCGTTTCATCAAACACCTTGCGCCTGCGGGAGCGGAGTCACCTAGTGCAG”, 8030 fluorescence intensity (a.u.).
Regarding “AACCCACCTATCTTGTTTTCCACGTGTACGCTTTTCAAACCGGAGTCACCTAGTGCAG”, the binding signal was 19200 fluorescence intensity (a.u.).
For “AACCCACCTCTTTCGTTTTCCGCGCGTACGCTTTTCAAACCGGAGTCACCTAGTGCAG”, the binding signal was 8710 fluorescence intensity (a.u.).
As to “AACTACAACTATCTTGTTTTTATTTACACGCTTTTCAAACCGGAGTCACCTAGTGCAG”, the binding signal is 8620 fluorescence intensity (a.u.).
With “TCTGTATATATTACTACTTGCGTTTCTCTTTCTTTCTTCCCGGAGTCACCTAGTGCAG” the figure was 11000 fluorescence intensity (a.u.); with “ATCACATCTTAACATTTCATTCTCTGCTCAAAGATTCGATCGGAGTCACCTAGTGCAG”, 8620 fluorescence intensity (a.u.); with “AGCTCATCACTTCTTCTTGCATGCATGCACTACCGTCGGCCGGAGTCACCTAGTGCAG”, 10400 fluorescence intensity (a.u.).
Under “GGTGAAGCTCTGCGCTGACACGTTGATGCAGCGGAGCACGCGGAGTCACCTAGTGCAG” stands 18900 fluorescence intensity (a.u.); under “TGCACACATGCACACACGCGCGCGCTGCTGCTGCTGCTGACGGAGTCACCTAGTGCAG”, 8160 fluorescence intensity (a.u.).
Take “GCACACCCTCGCTCTGACGACCCTGTCACGTTGAGCTACGCGGAGTCACCTAGTGCAG”: the binding signal is 8240 fluorescence intensity (a.u.).
With “ACAACGCATTTCCATTTCTACTCTGCCCCTGGTAAATTACCGGAGTCACCTAGTGCAG” the figure was 12400 fluorescence intensity (a.u.); with “ACTGCCTTACCTGTTCATCTTCCAAACTGATTTGGTTTGTCGGAGTCACCTAGTGCAG”, 9370 fluorescence intensity (a.u.); with “AAACAATTATCTAAAAACCTCACTATTAATAGAGAGATTCCGGAGTCACCTAGTGCAG”, 38700 fluorescence intensity (a.u.).
